Reference: PubChem BioAssay (NCI)
The panel holds about 83,000 compounds, 20% with a hit somewhere; the sample as a whole holds those more often.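 Note: values are percent growth. 100 is the growth of untreated cells, values between 100 and 0 indicate rising inhibition; between -100 and 0 indicates cell death.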 A number with no mark means an inactive call. Calls of active or inactive are those of the source. The calls were made as follows: active = growth percent below 10; inactive = the rest.

What was measured:
Experiment in all cases: NCI-60 one-dose screen, 48 h (100 = growth as untreated, 0 = no growth, -100 = all killed)
Conditions in all cases: 10 µM unless noted
NCI-H23 lung = tested on: NCI-H23 lung
NCI-H226 lung = tested on: NCI-H226 lung
NCI-H322M lung = tested on: NCI-H322M lung
HOP-62 NSCLC = tested on: HOP-62 NSCLC
NCI-H460 lung = tested on: NCI-H460 lung
HOP-92 NSCLC = tested on: HOP-92 NSCLC
NCI-H522 lung = tested on: NCI-H522 lung
A549/ATCC NSCLC = tested on: A549/ATCC NSCLC
786-0 renal = tested on: 786-0 renal
COLO 205 colon = tested on: COLO 205 colon
DU-145 prostate = tested on: DU-145 prostate
K-562 leukemia = tested on: K-562 leukemia
MALME-3M melanoma = tested on: MALME-3M melanoma
MDA-MB-231 breast = tested on: MDA-MB-231 breast
RXF 393 renal = tested on: RXF 393 renal
SF-268 CNS = tested on: SF-268 CNS
SF-295 CNS = tested on: SF-295 CNS
SF-539 CNS = tested on: SF-539 CNS
UACC-257 melanoma = tested on: UACC-257 melanoma
M14 melanoma = tested on: M14 melanoma

Row | Compound | growth (NCI-H23 lung) | growth (NCI-H226 lung) | growth (NCI-H322M lung) | growth (HOP-62 NSCLC) | growth (NCI-H460 lung) | growth (HOP-92 NSCLC) | growth (NCI-H522 lung) | growth (A549/ATCC NSCLC) | growth (786-0 renal) | growth (COLO 205 colon) | growth (DU-145 prostate) | growth (K-562 leukemia) | growth (MALME-3M melanoma) | growth (MDA-MB-231 breast) | growth (RXF 393 renal) | growth (SF-268 CNS) | growth (SF-295 CNS) | growth (SF-539 CNS) | growth (UACC-257 melanoma) | growth (M14 melanoma)
1 | O=C(Nc1cccc(Cl)c1)Nc1nc2cc([N+](=O)[O-])ccc2o1 | 38.4% | 56.1% | 37.4% | 58% | 26.5% | -4.19% (active) | 18.2% | 44.6% | 44.2% | 75.1% | 52.7% | 37.8% | 29.7% | 61.4% | 67.4% | 37.3% | 51% | 59.4% | 54.6% | 39.5%
2 | Oc1[nH]c2ccc(Cl)cc2c1N=Nc1nc(N=Nc2c(O)[nH]c3ccc(Cl)cc23)nc(N2CCCCC2)n1 | 27.3% | 63.4% | 59.4% | 94% | 78% | 125% | 45.2% | 60.4% | 66% | 66.6% | 68% | 39.3% | 58.8% | 64.5% | 86.8% | 54.5% | 24.3% | 79.5% | 105% | 81.1%
3 | COC(=O)CNC(=O)c1cccc(-c2cc(=O)c3c(OC)c(OC)c(OC)cc3o2)c1 | 98.1% | 95.8% | 85.4% | 119% | 98.7% | 67.6% | 99.6% | 101% | 104% | 114% | 108% | 125% | 95.2% | 101% | 99.4% | 101% | 101% | 103% | 103% | 103%
4 | O=S(=O)(NCCCNc1nccc(-c2[nH]c(-c3ccccc3)nc2-c2ccc(F)c(O)c2)n1)c1ccccc1 | 96.5% | 99.4% | 117% | 120% | 87.3% | 105% | 91.2% | 98.3% | 113% | 95.5% | 113% | 60.6% | -4.84% (active) | 81.7% | 121% | 90.7% | 96.9% | 105% | 22.4% | 27.8%
5 | COc1ccc(C2CC(c3cccc(OCCCCOc4cccc(C5=NOC(c6ccc(OC)cc6)C5)c4)c3)=NO2)cc1 (stereo not given) | 103% | 100% | 94.7% | 105% | 102% | 104% | 86.4% | 88.5% | 99.1% | 100% | 104% | 45.1% | 110% | 99.9% | 114% | 108% | 101% | 111% | 96.9% | 90.5%
6 | Clc1ccc2[nH]cc(-c3nn4cc(-c5ccncc5)nc4s3)c2c1 | 43.1% | 22.7% | 49.2% | 46.6% | 10.1% | 33.8% | 36.4% | 68.6% | 69.9% | 69.5% | 53.1% | 49% | 26.9% | 50.8% | 79% | 39.1% | 71% | 25.8% | 90.7% | 67.7%
7 | O=c1[nH][nH]c(-c2ccc(F)cc2)c1-c1nc2ccccc2s1 | 89.9% | 82.3% | 88.7% | 89.4% | 92.2% | 77.1% | 92.9% | 111% | 107% | 113% | 104% | 98.1% | 84% | 85% | 99.7% | 98.1% | 103% | 94.8% | 107% | 89.1%
8 | CCOC(=O)c1cccc(NC2=C(Cl)C(=O)C(C)=C(C)C2=O)c1 | 91.9% | 100% | 105% | 103% | 101% | 54.2% | 95% | 102% | 105% | 122% | 104% | 0.169% (active) | 104% | 28% | 102% | 92.8% | 102% | 95.8% | 93.3% | 100%
9 | Cc1ccc(C(=O)CSc2nc3ccccc3c(=O)n2C)cc1 | 79.7% | 78.5% | 89.1% | 94% | 95.5% | 79.6% | 85.3% | 101% | 97.9% | 119% | 95.3% | 68.8% | 107% | 80% | 101% | 94.5% | 88.6% | 93.4% | 93.2% | 94.3%
10 | O=c1c2cc(-c3ccc(F)cc3F)ccc2n(Nc2ccccc2)c(=O)n1-c1cccc(C(F)(F)F)c1 | 2.36% (active) | 14.7% | 7.15% (active) | 10.9% | 9.35% (active) | -33.3% (active) | -5.32% (active) | 10.5% | 48.2% | 74.1% | 26.6% | 6.95% (active) | -18.4% (active) | -5.2% (active) | 5.77% (active) | 22% | -2.47% (active) | 18% | -1.25% (active) | 21.6%
11 | NCCNC(=O)c1cccc(COc2ccccc2NC(=O)c2cc(Br)c(Br)[nH]2)c1 | 84.1% | 95.4% | 99.7% | 105% | 99.4% | 107% | 93.2% | 96.7% | 78.9% | 110% | 96.3% | -16.3% (active) | 98.9% | 91.4% | 93.4% | 61.9% | 88.3% | 96.2% | 116% | 102%
12 | CCN(CC)c1ccc(/C=N/NC(=O)c2ccc(NS(C)(=O)=O)cc2)cc1 | 36.5% | 51.8% | 27.3% | 17.4% | 8.88% (active) | 80% | 21.8% | 29.9% | 13.5% | 13.9% | 37.9% | 14.8% | 15.5% | 43.2% | 12.3% | 32% | 11.4% | 18.6% | -4.47% (active) | 0.0523% (active)
13 | COc1cc(NC(=O)Nc2cccc(-c3cc(=O)c4c(OC)c(OC)c(OC)cc4o3)c2)cc(OC)c1OC | 34.6% | 49.7% | 64.4% | 49.7% | 31.5% | -8.97% (active) | 39.6% | 57.2% | 35.3% | 58.1% | 39.2% | 40% | 52.6% | 47.3% | 15.2% | 49.4% | 47.1% | 47.9% | 74.1% | 55.3%
14 | COc1ccc2[nH]cc(-c3nc(N)nnc3-c3cn(C)c4ccc(Br)cc34)c2c1 | 43.9% | 34.7% | 53.7% | 38.9% | 15.1% | 44% | 7.41% (active) | 35.6% | 24.1% | 20% | 48.8% | 5.19% (active) | 42.2% | 48.1% | 5.35% (active) | 39.4% | 20.1% | 18.1% | 46.8% | 5.3% (active)
15 | O=C(/C=C/c1cccc(Br)c1)c1cccc(OCCCCOc2cccc(C(=O)/C=C/c3cccc(Br)c3)c2)c1 | 98% | 103% | 103% | 107% | 100% | 115% | 98.1% | 98.8% | 106% | 115% | 109% | 90.1% | 98% | 101% | 105% | 99.9% | 107% | 104% | 109% | 93.9%
